One test concerns Klebsiella pneumoniae. The note with it: Concentration 32 ug.mL-1;; ASSAY_TEST Inhibition of Bacterial Growth; detection method Absorption (OD600); MEDIA CAMHB; plate type 384well; NBS; CORNING #3640; time 18 hr.
The test system of another test is Candida albicans. The note with it: Concentration 32 ug.mL-1; ASSAY_TEST Inhibition of Fungal Growth; detection method Absorption (OD530).
For another test, the system named is Cryptococcus neoformans. The note with it: Concentration 32 ug.mL-1; ASSAY_TEST Inhibition of Fungal Growth; detection method Resazurin; Absorption (OD600-OD570); plate type 384well; NBS; CORNING #3640.

Results with a measured potency or affinity are listed apart.

By Inhibition is commonly meant the relative decrease from the control value, in per cent. `COc1ccc(-c2cc3c4nnc(SCC(=O)Nc5cc(F)ccc5C)n4ccn3n2)cc1`: the results for the Inhibition in the test with Klebsiella pneumoniae, in the test on Candida albicans and with Cryptococcus neoformans were -19.37%, 1.81% and -16.34%, respectively.
On to `CCc1nnc2c(SCC(=O)Nc3cccc(OC)c3)nc3ccccc3n12`, for which the Inhibition is 3.16% in the test on Klebsiella pneumoniae, 3.37% in the test on Candida albicans and -8.02% in the test on Cryptococcus neoformans.
The like results for `CC(C)c1nnc2c(=O)n(CC(=O)Nc3ccc(Br)cc3)c3ccccc3n12` were, in that order, 14.25%, 2.31% and -6.21%.
Regarding `COc1cc(NC(=O)Cn2nc3c(Sc4cccc(F)c4)nccn3c2=O)cc(OC)c1`, the Inhibition with Klebsiella pneumoniae is 4.9%; in the test on Candida albicans, 1.46%; in the test with Cryptococcus neoformans, -6.36%.
For `CCOc1ccc(-n2ccn3c(SC(CC)C(=O)Nc4cc(F)ccc4F)nnc3c2=O)cc1` (configuration not stated) the same measures were 11.22%, 0.62% and -9.91%.
The like results for `Cc1ccccc1Oc1nccn2c(=O)n(CC(=O)Nc3ccc(Cl)c(Cl)c3)nc12` were, in that order, 6.86%, 2.23% and -12.87%.
The like results for `Cc1nnc2c(=O)n(CC(=O)Nc3cccc(Cl)c3)c3ccccc3n12` were, in that order, 15.43%, -0.29% and -13.95%.
Take `CCCCOc1ccc(-c2cc3c4nnc(SCC(=O)Nc5cc(C)ccc5OC)n4ccn3n2)cc1`: the Inhibition in the test on Klebsiella pneumoniae is reported as -4.93%; with Candida albicans, 45.46%; with Cryptococcus neoformans, -16.58%.
Consider `Cc1ccc(C)c(CSc2nnc3c(=O)n(-c4ccc(Br)cc4)ccn23)c1`, for which the Inhibition in the test with Klebsiella pneumoniae is on record as 7.74%; in the test on Candida albicans, 3.39%; with Cryptococcus neoformans it was -4.05%.
For `COc1ccc(C)cc1NC(=O)Cn1nc2cc(C)nc(Nc3ccc(F)cc3)n2c1=O` the same measures were 2.21%, 2.84% and -7.79%.
The like results for `COc1ccccc1-n1ccn2c(SCC#N)nnc2c1=O` were, in that order, 22.72%, 4.95% and -18.74%.
The like results for `Cc1ccc(Sc2nccn3c(=O)n(CC(=O)Nc4ccccc4Br)nc23)c(C)c1` were, in that order, 1.33%, 1.01% and -20.06%.
Turning to `Cc1ccc(-c2cc3c4nn(CC(=O)Nc5ccc(C)c(Cl)c5)c(=O)n4ccn3n2)cc1C`, the Inhibition is reported as 10.5% with Klebsiella pneumoniae, 8.38% with Candida albicans and -8.69% in the test on Cryptococcus neoformans.
For `O=C(Cn1nc2c(SCc3ccccc3)nccn2c1=O)NC1CCCCC1` the same measures were 7.95%, 4.49% and -7.22%.
In the case of `O=C(CSc1nnc2c(=O)n(-c3ccccc3)ccn12)NCc1ccc(Cl)cc1`, the Inhibition in the test with Klebsiella pneumoniae was 5.95%; in the test on Candida albicans, -0.29%; in the test on Cryptococcus neoformans it was -12.48%.
For `O=C(Cn1nc2ccc(SCc3ccc(Cl)cc3)nn2c1=O)NCc1ccccc1` the same measures were 6.87%, 25.95% and -17.55%.
`Cc1cc(C)c(C(=O)CSc2nnc3c(=O)n(-c4ccc(F)cc4)ccn23)cc1C`: the Inhibition with Klebsiella pneumoniae is on record as 7.49%; with Candida albicans, 4.64%; in the test on Cryptococcus neoformans, -8.78%.
For `Cc1nnc2c(S(=O)(=O)N(Cc3cccc(Cl)c3)c3ccc(F)c(F)c3)cccn12` the same measures were 3.16%, 2.06% and -7.4%.
For `CCc1ccc(NC(=O)Cn2nc3c(=O)n(-c4ccc(Br)cc4)ccn3c2=O)cc1` the same measures were -9.6%, 4.29% and -8.7%.
Consider `O=c1c2nn(Cc3ccccc3F)c(=O)n2ccn1-c1ccccc1`, for which the values for the Inhibition in the test on Klebsiella pneumoniae, in the test on Candida albicans and with Cryptococcus neoformans were 4.89%, 1.22% and -10.1%, respectively.
The like results for `COc1cc(OC)c(NC(=O)Cn2nc3ccc(-c4ccc(C)c(C)c4)nn3c2=O)cc1Cl` were, in that order, 7.84%, 1.07% and -20.51%.
The like results for `COc1ccc(-c2cc3c4nnc(SCC(=O)Nc5cccc(Cl)c5C)n4ccn3n2)cc1` were, in that order, -3.16%, 6.33% and -18.63%.
The like results for `COc1ccc(-c2cc3c4nn(CC(=O)Nc5c(C)cccc5C)c(=O)n4ccn3n2)cc1` were, in that order, 9.85%, 7.22% and -19.98%.
For `Cc1nnc2ccc(S(=O)(=O)N(Cc3ccccc3Cl)c3cccc(F)c3)cn12`, the Inhibition with Klebsiella pneumoniae is given as 7.69%; with Candida albicans, 4.75%; in the test with Cryptococcus neoformans, -10.07%.
For `CCN(CCCNC(=O)CCc1nnc2ccc(-c3ccccc3)nn12)c1ccccc1` the same measures were 9.95%, 3.75% and -0.38%.
In the case of `O=C(Cn1nc2c(Sc3ccccc3)nccn2c1=O)Nc1ccc2c(c1)OCCO2`, the figures for the Inhibition with Klebsiella pneumoniae, in the test on Candida albicans and in the test on Cryptococcus neoformans were 12.02%, -0.06% and -3.83%, respectively.
Turning to `Cc1ccc(Cl)cc1NC(=O)Cn1c(=O)c2nnc(C(C)C)n2c2ccccc21`, the figures for the Inhibition with Klebsiella pneumoniae, in the test with Candida albicans and in the test on Cryptococcus neoformans were 5.77%, 3.52% and -16.4%, respectively.
For `O=S(=O)(Nc1ccc2c(c1)OCCO2)c1ccc2nncn2c1` the same measures were 12.24%, 2.83% and -7.84%.
The like results for `Cn1c(=O)c2ccc(C(=O)NC3CCCCC3)cc2n2c(=O)n(Cc3cccc(C(F)(F)F)c3)nc12` were, in that order, 16.04%, 1.42% and -24.7%.
